IL-1B inflam inh – inflammasome signaling inhibition, IL-1 beta readout; THP-1 LPS/ATP IL-1B secretion, AlphaLISA, 16 h; hits give low values; activity change, % at 57.5 µM; hit rate 4.7% among 360,000; in the data active means activity change below about -50%; inconclusive means mostly about -30% to -49%
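THP-1 cells pretreated 1 hr with compounds (up to 57.5 uM final), then stimulated with LPS (250 ng/mL final) plus ATP (1.25 mM final); secreted IL-1B measured by AlphaLISA after 16 hr, decreased signal indicating inhibition.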
TDP1 block – inhibitors of human tyrosyl-DNA phosphodiesterase TDP1. Q9NUW8. recombinant TDP1, AlphaScreen DNA substrate cleavage. Potency, µM (top dose mostly 130 µM), for inactives: top-dose activity change, negative = inhibition, actives largely listed as inhibitors. hit rate 0.28% among 350,000. AID 485290; further: potency means the concentration at half of the fitted maximal effect; nearly all actives have a fitted effect of over 40% in size
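E. coli-derived human Tdp1, 1 nM final. Cpd preinc 15 min RT; substrate 15 nM final, 5 min RT; AS bead mix 10 ug/ml final, 10 min RT. Signal loss = tyrosine-FITC cleavage. No-enzyme wells = max signal.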
Six1-Eya2 inh – blocks human Six1 binding to Eya2; Q15475+O00167; AlphaScreen GST-Six1/His-Eya2 binding, biochemical; hits give low values; activity change, % (concentration not given with the values); hit rate 0.56% among 360,000; in the data active means activity change below about -65%; inconclusive means mostly about -30% to -63%
Target sequence (O00167 whole entry, looked up): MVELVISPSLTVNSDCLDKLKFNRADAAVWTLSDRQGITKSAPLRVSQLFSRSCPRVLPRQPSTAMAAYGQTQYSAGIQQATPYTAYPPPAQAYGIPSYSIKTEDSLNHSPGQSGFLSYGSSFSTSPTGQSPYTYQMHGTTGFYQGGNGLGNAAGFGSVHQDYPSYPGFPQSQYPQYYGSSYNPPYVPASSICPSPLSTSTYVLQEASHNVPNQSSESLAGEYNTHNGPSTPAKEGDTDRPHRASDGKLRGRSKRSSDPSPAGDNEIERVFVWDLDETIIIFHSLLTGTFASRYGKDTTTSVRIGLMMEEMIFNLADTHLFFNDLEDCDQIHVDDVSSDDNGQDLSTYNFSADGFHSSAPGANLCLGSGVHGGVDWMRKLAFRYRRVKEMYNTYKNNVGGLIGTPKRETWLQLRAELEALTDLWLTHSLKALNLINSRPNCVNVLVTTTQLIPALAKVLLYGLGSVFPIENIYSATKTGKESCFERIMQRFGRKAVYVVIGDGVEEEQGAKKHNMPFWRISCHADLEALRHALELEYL
Target sequence (Q15475 whole entry, looked up): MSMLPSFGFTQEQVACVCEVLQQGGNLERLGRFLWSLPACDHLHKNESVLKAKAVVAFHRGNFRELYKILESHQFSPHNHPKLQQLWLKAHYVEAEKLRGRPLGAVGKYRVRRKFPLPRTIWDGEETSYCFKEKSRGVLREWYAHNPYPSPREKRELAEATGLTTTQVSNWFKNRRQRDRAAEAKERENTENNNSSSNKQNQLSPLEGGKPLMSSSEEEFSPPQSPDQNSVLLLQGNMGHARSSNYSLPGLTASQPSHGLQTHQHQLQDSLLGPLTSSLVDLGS
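AlphaScreen with GST-Six1 and His-Eya2 (5X mix: 250 nM and 500 nM), glutathione donor and nickel acceptor beads; buffer 50 mM Tris pH 8.0, 300 mM NaCl, 1 mM TCEP; 1 h at 37 C in the dark.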
TDP1 cell CPT – DT40-hTDP1 cell growth loss with CPT | chicken DT40 Tdp1-/-;hTDP1 cells + 20 nM CPT, ATP luminescence, 48 h | hit rate 12% among 420,000 | Potency, µM (highest dose often 46.2 µM), for inactives: top-dose activity change, negative = growth inhibition, hits mostly inhibitors; further: potency means the concentration at half of the fitted maximal effect; nearly all actives have a fitted effect of over 55% in size
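Chicken DT40 Tdp1-/- cells stably complemented with human TDP1 were seeded at 400 cells/well in medium containing 20 nM camptothecin, exposed to pin-transferred compounds, and grown at 37 °C for at least 48 hr. Viability was read as ATP luminescence.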
DT40 TDP1 no CPT – qHTS for Inhibitors of human tyrosyl-DNA phosphodiesterase 1 (TDP1): qHTS in cells in absence of CPT | DT40 Tdp1-/- hTDP1 cells, no CPT, ATP luminescence, 48 h | hit rate 15% among 420,000 | AID 686978, 2013 | Potency, µM (titrated, usually from 46.2 µM), for inactives: top-dose activity change, negative = growth inhibition, most hits filed as inhibitors; further: potency means the concentration at half of the fitted maximal effect; nearly all actives have a fitted effect of over 55% in size
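Luminescent ATP content (CellTiter-Glo) served as the growth readout. Knockout chicken DT40 cells expressing human TDP1 were exposed to compounds without camptothecin for a minimum 48 hr at 37 °C.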
CtBP-E1A inh – inhibitors of CtBP/E1A interaction. AlphaScreen GST-E1A/His-CtBP binding, 1536-well; hits give low values. activity change, % (no concentration beside the values). hit rate 0.49% among 340,000. AID 651724; in the data active means activity change below about -65%; inconclusive means mostly about -30% to -63%
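Protein mix (5X: 125 nM each GST-E1A, His-CtBP) was incubated with pinned compound 2 h at 37 deg C in dark, in 50 mM Tris pH 8.0 buffer with 300 mM NaCl. Glutathione donor and nickel acceptor beads followed; AlphaScreen signal read after 1 h.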
Starred values were filed as active, the others as inactive; ? = inconclusive; · = no result given; [ ] = remark or other dose. A selection: hits, their analogues and other compounds. The true share with any hit is near 18%. Unless noted, the call rests on the fitted dose curve; in most records, active means well fitted curve in the direction sought with a large enough effect; inconclusive means small, poorly fitted or top-dose-only effect, or another doubt; inactive means no such curve, though single readings can be large; an effect the other way counts as inactive or inconclusive. On the % scale 0 is the no-effect control and ±100 the full control effect.

SMILES	IL-1B inflam inh	TDP1 block	Six1-Eya2 inh	TDP1 cell CPT	DT40 TDP1 no CPT	CtBP-E1A inh
Cn1cncc1C#Cc1ccc2cc(C3(O)CCCCC3)oc(=O)c2c1	28	56µM*	5	-29%	?	-3
Cc1ccnc(NS(=O)(=O)c2ccc(NC(=O)Cc3ccc(Cl)cc3)cc2)n1	19	·	0	10%	5%	3
O=C(N/N=C/c1ccccc1O)c1cccc2ccccc12	98	·	-5	5.8µM*	4.1µM*	·
Cc1ccc(S(=O)(=O)N2C[C@@H](C)[C@]3(C2)[C@H](O)[C@H](OC(=O)NC2CC2)C[C@H]2C(=O)N(c4ccccc4)C(=O)[C@H]23)cc1	?	·	0	?	?	4
O=C(N/N=C/c1c(Cl)[nH]c2ccccc12)c1ccc2c(c1)OCCO2	-57*	0%	-6	?	?	-18
CCN(CC(=O)Nc1ccccc1OC)CC(=O)Nc1ccccc1-c1ccccc1	27	-3%	0	7.3µM*	9.2µM*	5
COc1cccc(Nc2ncc3ncc(=O)n(Cc4ccc(F)cc4)c3n2)c1	·	·	·	?	-3%	·
COc1ccccc1N1CCN(C(=O)CNC(=O)c2ccc(Cl)cc2Cl)CC1	18	10%	-4	?	?	5
CS(=O)(=O)N(CC(=O)O)c1ccc(C23CC4CC(CC(C4)C2)C3)cc1	5	·	6	4%	27%	-3
O=C(NNC1OC(CO)C(O)C(O)C1O)c1cccc(Br)c1 (centres undefined)	5	3%	13	-5%	13%	·
CCN1CCC(N(Cc2cccc(OC)c2)C(=O)Nc2cccc(C(F)(F)F)c2)CC1	·	7%	·	?	21µM*	·
O=C(c1cccc(Br)c1)c1cn(-c2ccccc2)nc1C(=O)c1ccccc1	-26	0%	9	18µM*	16µM*	2
C#CCN(C[C@@H]1[C@@H](OC(=O)NCCCCCC)[C@@H](OC(=O)NCCCCCC)Cn2c(=O)n(CCCCCC)c(=O)n21)S(=O)(=O)c1ccc(C)cc1	3	·	4	?	?	-16
CCc1ccccc1NC(=O)Cn1c(=O)n(Cc2ccc3c(c2)OCO3)c(=O)c2ccc(C(=O)NC3CCCCC3)cc21	·	5%	·	1.8µM*	?	·
COc1ccc(C(=O)OCC(=O)Nc2ccc(Cl)c(C(F)(F)F)c2)c(OC)c1OC	-20	-3%	-10	21µM*	21µM*	3
Oc1ccccc1-c1nc(NCc2ccco2)c2ccccc2n1	-21	5%	-2	-18%	?	-4
CCN1C(=O)[C@H]2[C@@H](c3ccc(SC4CCCCC4)cc3)N3CCCC[C@@]3(C(=O)OC)[C@H]2C1=O	0	-1%	7	15µM*	16µM*	-14
O=C(CCC(=O)N(CC(=O)NC1CCCCC1)Cc1ccccc1)Nc1ccccn1	-8	3%	10	3%	-3%	7
CCc1ccc(C(C(=O)NC2CCCCC2)N(C(=O)c2ccccn2)c2cccnc2)cc1 (centres undefined)	·	-6%	·	·	·	·
Cc1ccccc1NC(=O)c1cc2sccc2n1Cc1ccc(F)cc1	·	6%	·	?	26µM*	·
O=c1ccc2ccc(OS(=O)(=O)O)cc2o1	·	4%	·	·	·	·
O=C(NCCc1c[nH]c2ccccc12)c1ccc(Cl)cc1	-15	10%	-3	-6%	?	·
Cc1cccc(-n2ncc3c(N4CCCC4)ncnc32)c1	-7	-6%[56.1 µM]	-9	-31%	-27%	10
COc1c(C(=O)Nc2ccc(Cc3ccncc3)cc2)ccc2ccccc12	-14	8%	2	?	23µM*	0
O=C(Oc1c(CN2CCOCC2)cc(Cl)c2cccnc12)c1ccccc1F	32	8%	-91*	3.7µM*	4.6µM*	-91*
SMILES	IL-1B inflam inh	TDP1 block	Six1-Eya2 inh	TDP1 cell CPT	DT40 TDP1 no CPT	CtBP-E1A inh
Cc1ccc(/C=N/Nc2ccc3ccccc3n2)o1	-107*	9%	-12	2.3µM*	4.1µM*	-2
Cc1c(Cl)ccc2sc(N3CCN(C(=O)C4=COCCO4)CC3)nc12	-61*	0%	0	?	?	-5
Cc1cc(C)c(S(=O)(=O)N2CCN(C(=O)c3ccc(-n4nc(C)c(Cl)c4C)cc3)CC2)c(C)c1	-15	·	-3	23µM*	16µM*	-9
Cc1nn(-c2ccccc2)c(N)c1N=Nc1ccc(Cl)cc1	-76*	3%	-23	?	?	-19
COc1ccccc1-n1c(C)nc2cc(C(=O)O)ccc21	-1	-2%	1	-3%	4%	1
Cc1ccc2nc(CCl)[n+]([O-])c(-c3ccccc3)c2c1	?	·	-1	26µM*	16µM*	12
O=C(c1ccccc1)c1ccsc1C(=O)c1ccccc1	0	·	6	-14%	?	0
O=C1c2ccccc2NC(c2cccc(F)c2)N1Cc1ccccc1 (centres undefined)	?	·	8	-22%	-16%	3
CC[C@H](C)[C@@H](CO)NC(=O)[C@H]1O[C@@H](n2ccc(N)nc2=O)[C@H](O)[C@@H]1O	26	·	0	-11%	-7%	3
O=C1CC(c2cc(F)ccc2F)c2cc3c(cc2N1)CCC3 (centres undefined)	57	-3%	10	2.6µM*	3.7µM*	-1
c1ccc2c(c1)CC/C2=N/Nc1nc2ccccc2[nH]1	-108*	11%	-6	?	18µM*	-4
C[C@@H](C(=O)Nc1ccc2c(c1)OCCO2)n1c(=O)[nH]c2ccccc2c1=O	9	8%	1	12%	1%	·
CCOC(=O)C(=Cc1ccc(Br)cc1)C(=O)OCC	-97*	3%	-6	12µM*	2.9µM*	-11
Cc1ccc(C(=O)Nc2cc(C(F)(F)F)ccc2N2CCCCC2)cc1[N+](=O)[O-]	-18	-3%	-1	18µM*	21µM*	-4
